Assay results published in PubChem BioAssay (NCATS).
Inconclusive results are not listed. For some of these results: Results with a measured potency or affinity are listed apart. Activity calls are given as the source filed them.

Legend:
[1] = Ebola virus entry assay, reporter ratio channel; AC50: Channel type: primary unless noted; outcome: Channel type: primary unless noted
[2] = Ebola virus entry assay, blue channel (ratio component)
[3] = Ebola virus entry reporter assay, green channel fluorescence
[4] = Ebola virus entry cell assay, ratio channel
[5] = Immunotoxin (HA22) sensitization/mitigation study. Vehicle arm (PBS) (AID 1159510); note: potency is the fitted concentration of half-maximal effect
[6] = Immunotoxin (SS1P) sensitization/mitigation study. Vehicle arm (DMEM) (AID 1159513); note: potency is the fitted concentration of half-maximal effect
[7] = High-throughput drug toxicity screening in the BPDCN cell line Gen2.2 (AID 1224824); conditions: Gen2.2 BPDCN cells; at 45.8 µM (top of the series);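 note: cells exposed to compounds for 48 h before reading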
Method in brief: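 Gen2.2 cells, 500 per well in phenol red-free RPMI with 10% FBS, exposed to compounds 48 h at 37 C, 5% CO2; viability by CellTiter-Glo luminescence. Percent activity scaled to DMSO (100%) and 9.2 uM bortezomib final (0%).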

[8] = High-throughput drug toxicity screening in the BPDCN cell line Cal-1 (AID 1224825); conditions: Cal-1 BPDCN cell viability, qHTS; at 45.8 µM (top of the series)
Method in brief: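 Cal-1 cells, 500 per well in phenol-red-free RPMI with 10% FBS, exposed to compounds for 48 hours at 37C, 5% CO2. Viability read by CellTiter-Glo luminescence; percent activity normalized to DMSO (100%) and 9.2 uM bortezomib final (0%).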

[9] = qHTS assay for measurement of the activity of small molecule inhibitors on Zika virus induced Caspase-3 activity in human iPSC derived neural progenitor cells (hNPCs) (AID 1224857; active = well fitted curve in the direction sought with a large enough effect; an effect the other way counts as inactive or inconclusive; note: nearly all actives have a fitted effect of over 65% in size)
Method in brief: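 After overnight (16–20 h) culture at 350 cells/well, hNPCs get compound, then ZIKV 2 FFU/cell one hour later. Six hours on, Caspase-Glo 3/7 is added and luminescence measured.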

[10] = qHTS assay for measurement of the activity of small molecule inhibitors on Zika virus induced Caspase-3 activity in human astrocytoma cells (AID 1224859; active = well fitted curve in the direction sought with a large enough effect; an effect the other way counts as inactive or inconclusive)
Method in brief: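 Inhibition of Zika-induced caspase-3/7 activity: SNB-19 cells, 1 h compound pretreatment, ZIKV 2 FFU/cell for 6 h at 37 C, Caspase-Glo luminescence read-out.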

[11] = qHTS Screen of the MIPE 4.0 Collection Against Ewings Sarcoma (RDES) (AID 1259252; active = well fitted curve in the direction sought with a large enough effect; an effect the other way counts as inactive or inconclusive; note: nearly all actives have a fitted effect of over 35% in size)
Method in brief: (§1)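 Viability screen: 48 h incubation at 37C, 95% humidity, 5% CO2 with serially titrated compound, followed by CellTiter-Glo readout.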

[12] = qHTS Screen of the MIPE 4.0 Collection Against Ewings Sarcoma (EW8) (AID 1259255; active = well fitted curve in the direction sought with a large enough effect; an effect the other way counts as inactive or inconclusive; note: nearly all actives have a fitted effect of over 35% in size)
Method in brief: as §1

[13] = qHTS Screen of the MIPE 4.0 Collection Against Ewings Sarcoma (TC32) (AID 1259256; active = well fitted curve in the direction sought with a large enough effect; an effect the other way counts as inactive or inconclusive; note: nearly all actives have a fitted effect of over 45% in size)
Method in brief: as §1

[14] = qHTS assay to identify small molecule inhibitors of chordoma cells - UCH-1 (AID 1259355; active = well fitted curve in the direction sought with a large enough effect; an effect the other way counts as inactive or inconclusive; note: nearly all actives have a fitted effect of over 55% in size)
Method in brief: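 Cells (800/well) were seeded and left overnight at 37 C, 5% CO2, then treated with drugs at 15 concentrations plus a combination mix of auranofin, camptothecin, doxorubicin, rubitecan and topotecan. Viability after 48hr was read by CellTiter-Glo luminescence.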

[15] = qHTS assay to identify small molecule inhibitors of chordoma cells - UCH-2 (AID 1259356; active = well fitted curve in the direction sought with a large enough effect; an effect the other way counts as inactive or inconclusive)

CC(C)c1c(C(=O)Nc2ccccc2)c(-c2ccccc2)c(-c2ccc(F)cc2)n1CC[C@@H](O)C[C@@H](O)CC(=O)O
inactive: outcome [1] | outcome [2] | outcome [3] | outcome [4]

Cn1cnc2c(F)c(Nc3ccc(Br)cc3Cl)c(C(=O)NOCCO)cc21
inactive: outcome [1] | outcome [2] | Potency [5] | Potency [6]

CN(C)CCc1ccc(O)cc1
191%: cell viability, % of control (lower = more cytotoxic) [7]
inactive: outcome [1] | outcome [2] | Potency [9] | outcome [10] | Potency [11] | Potency [12] | Potency [13] | Potency [14] | Potency [15]
108%: viability (% of control) [8]

Cc1ccc(S(=O)(=O)NC(=O)NN2CC3CCCC3C2)cc1 (stereo unspecified)
inactive: outcome [1] | outcome [2] | outcome [3] | outcome [4]

COC[C@@H](NC(C)=O)C(=O)NCc1ccccc1
115%: viability (% of control) [8]
inactive: outcome [1] | outcome [2] | Potency [9] | outcome [10] | Potency [11] | Potency [12] | Potency [13]
142%: cell viability, % of control (lower = more cytotoxic) [7]

CCC(COC(=O)c1cc(OC)c(OC)c(OC)c1)(c1ccccc1)N(C)C (stereo unspecified)
inactive: outcome [2] | outcome [3] | outcome [4] | outcome [10] | Potency [14] | Potency [15]
active: AC50 [1] 17.8 µM

NNc1nncc2ccccc12
inactive: outcome [1] | outcome [2] | outcome [3] | outcome [4]

CN1CC(=O)N/C1=N/C(=O)Nc1cccc(Cl)c1
inactive: outcome [1] | outcome [2] | Potency [5] | Potency [6]

CC(C)OC(=O)C(C)(C)Oc1ccc(C(=O)c2ccc(Cl)cc2)cc1
inactive: outcome [1] | outcome [2] | outcome [3] | outcome [4]

C#Cc1cccc(Nc2ncnc3cc(OCCOC)c(OCCOC)cc23)c1
inactive: outcome [1] | outcome [2] | outcome [3]
active: AC50 [4] 8.91 µM | Potency [5] 16.6 µM | Potency [6] 4.69 µM

CC(=O)SC[C@@H](C)C(=O)N1CCC[C@H]1C(=O)N[C@@H](Cc1ccccc1)C(=O)O
inactive: outcome [1] | outcome [2] | Potency [5] | Potency [6]
